The campaign covered roughly 5,500 compounds. About 2,000 (36%) were called active. Roughly 18% stayed inconclusive and do not appear here. Cut-off read from the data, not from the text of the source: active = normalized growth mostly below about 0.91 (no sharp cut-off); inconclusive = no clear call, values can overlap the other calls; inactive = mostly above about 0.92. This is one part of the list.
Assay: chemical genetic growth profiling, strain panel (AID 1159580);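 note: tested at 20 µM; growth read once vehicle control cultures reached saturation at 30 °C; 1 = growth at the plate median or of vehicle wells; lower values mean less growth of the strain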
Settings: S. cerevisiae deletion strains, growth OD

Measured: normalized growth

CNC(=O)[C@H]1O[C@@H](n2cnc3c(N)ncnc32)C(O)[C@H]1O (some centres undefined)
inactive: locus YAL013W, strain DEP1, stronger effect = lower value 0.987 | locus YAL040C, strain CLN3, stronger effect = lower value 0.989 | locus YDR363W, strain ESC2, stronger effect = lower value 1.07 | locus YER002W, strain NOP16, stronger effect = lower value 0.973 | locus YGR078C, strain PAC10, stronger effect = lower value 1 | locus YMR263W, strain SAP30, stronger effect = lower value 0.985 | locus YNL128W, strain TEP1, stronger effect = lower value 0.983 | locus YNL175C, strain NOP13, stronger effect = lower value 0.984 | locus YNL197C, strain WHI3, stronger effect = lower value 0.997 | locus YNL224C, strain SQS1, stronger effect = lower value 0.996 | locus YNL322C, strain KRE1, stronger effect = lower value 1.02 | locus YOR083W, strain WHI5 (second series), stronger effect = lower value 1.02 | locus YPL241C, strain CIN2, stronger effect = lower value 0.976

CSC1=NNC(c2nn(C)cc2Cl)S1 (centres undefined)
active: locus YAR019C, strain CDC15, stronger effect = lower value 0.366 | locus YBL105C, strain PKC1, stronger effect = lower value 0.509 | locus YBR135W, strain CKS1, stronger effect = lower value 0.582 | locus YBR136W, strain MEC1, stronger effect = lower value 0.565 | locus YBR160W, strain CDC28, stronger effect = lower value 0.644 | locus YDL017W, strain CDC7, stronger effect = lower value 0.586 | locus YDL028C, strain MPS1, stronger effect = lower value 0.551 | locus YDL101C, strain DUN1, stronger effect = lower value 0.206 | locus YDL108W, strain KIN28, stronger effect = lower value 0.653 | locus YDL132W, strain cdc53, stronger effect = lower value 0.472 | locus YDL214C, strain PRR2, stronger effect = lower value 0.145 | locus YDR052C, strain DBF4, stronger effect = lower value 0.874 | locus YDR054C, strain cdc34, stronger effect = lower value 0.318 | locus YDR226W, strain ADK1, stronger effect = lower value 0.511 | locus YDR477W, strain SNF1, stronger effect = lower value 0.134 | locus YER123W, strain YCK3, stronger effect = lower value 0.126 | locus YER133W, strain GLC7, stronger effect = lower value 0.138 | locus YFL009W, strain cdc4, stronger effect = lower value 0.282 | locus YFL029C, strain CAK1, stronger effect = lower value 0.374 | locus YFR003C, strain YPI1, stronger effect = lower value 0.594 | locus YFR019W, strain FAB1, stronger effect = lower value 0.148 | locus YFR028C, strain CDC14, stronger effect = lower value 0.444 | locus YGR040W, strain KSS1, stronger effect = lower value 0.13 | locus YGR052W, strain FMP48, stronger effect = lower value 0.131 | locus YGR092W, strain DBF2, stronger effect = lower value 0.117 | locus YHR030C, strain SLT2, stronger effect = lower value 0.178 | locus YHR079C, strain IRE1, stronger effect = lower value 0.214 | locus YHR082C, strain KSP1, stronger effect = lower value 0.236 | locus YHR205W, strain SCH9, stronger effect = lower value 0.0971 | locus YIL147C, strain SLN1, stronger effect = lower value 0.502 | locus YJL095W, strain BCK1, stronger effect = lower value 0.134 | locus YJL128C, strain PBS2, stronger effect = lower value 0.31 | locus YJL157C, strain FAR1, stronger effect = lower value 0.159 | locus YJR016C, strain ILV3, stronger effect = lower value 0.337 | locus YJR066W, strain TOR1 (second series), stronger effect = lower value 0.171 | locus YJR066W, strain TOR1, stronger effect = lower value 0.17 | locus YKL048C, strain ELM1, stronger effect = lower value 0.158 | locus YKL067W, strain YNK1, stronger effect = lower value 0.176 | locus YKL101W, strain HSL1, stronger effect = lower value 0.142 | locus YKL193C, strain SDS22, stronger effect = lower value 0.425 | locus YKL203C, strain TOR2, stronger effect = lower value 0.136 | locus YLR113W, strain HOG1, stronger effect = lower value 0.157 | locus YLR133W, strain CKI1, stronger effect = lower value 0.137 | locus YLR403W, strain SFP1, stronger effect = lower value 0.0487 | locus YML070W, strain DAK1, stronger effect = lower value 0.147 | locus YMR001C, strain CDC5, stronger effect = lower value 0.479 | locus YMR205C, strain PFK2 (second series), stronger effect = lower value 0.143 | locus YMR277W, strain FCP1, stronger effect = lower value 0.292 | locus YNL006W, strain LST8, stronger effect = lower value 0.372 | locus YNL020C, strain ARK1, stronger effect = lower value 0.126 | locus YNL161W, strain CBK1, stronger effect = lower value 0.393 | locus YNL183C, strain NPR1, stronger effect = lower value 0.112 | locus YNL207W, strain RIO2, stronger effect = lower value 0.448 | locus YNL222W, strain SSU72, stronger effect = lower value 0.455 | locus YNL307C, strain MCK1 (second series), stronger effect = lower value 0.122 | locus YOL078W, strain AVO1, stronger effect = lower value 0.415 | locus YOL136C, strain PFK27, stronger effect = lower value 0.116 | locus YOR061W, strain CKA2, stronger effect = lower value 0.118 | locus YOR119C, strain RIO1, stronger effect = lower value 0.156 | locus YOR231W, strain MKK1, stronger effect = lower value 0.222 | locus YOR329C, strain SCD5, stronger effect = lower value 0.487 | locus YPL031C, strain PHO85, stronger effect = lower value 0.128 | locus YPL153C, strain RAD53, stronger effect = lower value 0.121 | locus YPL204W, strain HRR25, stronger effect = lower value 0.16 | locus YPL209C, strain IPL1, stronger effect = lower value 0.595 | locus YPL256C, strain CLN2, stronger effect = lower value 0.177 | locus YPR025C, strain CCL1, stronger effect = lower value 0.511 | locus YPR106W, strain ISR1, stronger effect = lower value 0.395 | locus YPR111W, strain DBF20, stronger effect = lower value 0.525 | strain NNK1, stronger effect = lower value 0.199 | strain TSCII, stronger effect = lower value 0.337
